These results are taken from PubChem BioAssay (Tox21).

Structures are written as SMILES. Values without a mark were called inactive. Inconclusive results are not listed. Active and inactive are the calls of the source. Unless noted, calls come from the whole dose curve; as a rule, active = well fitted curve in the direction sought with a large enough effect in the repeat runs; inconclusive = weak or mixed curves; inactive = no such curve, though single readings can be large; an effect the other way counts as inactive or inconclusive.

Assay [1] in a line: qHTS assay for small molecule agonists of the p53 signaling pathway (AID 651631; calls by dose curve; note: nearly all actives have a fitted effect of over 15% in size; note: potency is the fitted concentration of half-maximal effect). The gist of the method:
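Testing took place in human colorectal HCT-116 cells with stable p53RE-driven beta-lactamase. After 16 h of compound exposure at 37 °C, a FRET substrate was added and fluorescence recorded 2 h later.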
On the technique in general: In qHTS, concentration-response curves come from the screen itself.

Assay [2] is described as follows: qHTS assay for small molecules that induce genotoxicity in human embryonic kidney cells expressing luciferase-tagged ATAD5 (AID 651632). Note: nearly all actives have a fitted effect of over 15% in size. Note: potency is the fitted concentration of half-maximal effect. The method in brief:
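HEK293T cells carrying a luciferase reporter tagged to ATAD5 were exposed to compound or DMSO vehicle for 16 hr at 37C, 5% CO2. Amplite was added, and after 30 min at room temperature luciferase activity was read as a marker of ATAD5 induction.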

Assay [3] is described as follows: qHTS assay for small molecule agonists of the p53 signaling pathway - cell viability (AID 651633; calls by dose curve; note: series mostly up to about 83 µM; nearly all actives have a fitted effect of over 30% in size). The method in brief: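 p53RE-bla cells, seeded at 4,000 per well and rested 5 h at 37 C/5% CO2, received compounds in DMSO for 16 h at 37 C. CellTiter-Glo was then added, and luminescence was read after 30 min at room temperature to gauge cytotoxicity.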
Assay [4] is described as follows: qHTS assay for small molecules that induce genotoxicity in human embryonic kidney cells expressing luciferase-tagged ATAD5 - cell viability (AID 651634; calls by dose curve; note: nearly all actives have a fitted effect of over 25% in size). The method in brief: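 HEK293T cells expressing luciferase-tagged ATAD5 were exposed to compound or DMSO for 15.5 hr at 37C, 5% CO2. Viability was then read as live-cell protease activity by CellTiter-Fluor fluorescence after 30 min at 37C.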

Assay [5] can be described thus: qHTS assay for small molecule disruptors of the mitochondrial membrane potential - cell viability (AID 720634; calls by dose curve;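 note: human HepG2 liver cancer cells; series mostly up to about 83 µM; nearly all actives have a fitted effect of over 20% in size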). The method in brief: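 HepG2 cells seeded overnight at 37 C, then exposed to compound or DMSO for 1 hr at 37 C, 5% CO2. m-MPI dye added, then CellTiter-Glo for 30 min at room temperature; viability read as ATP luminescence.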
Assay [6] is described as follows: qHTS assay for small molecule disruptors of the mitochondrial membrane potential (AID 720635). The gist of the method: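 HepG2 cells (2,000/well) attached overnight at 37C, then took compound for 1 hr at 37C, 5% CO2. Mito-MPS dye was added for 30 min; fluorescence was read at 490/535 nm (monomers) and 540/590 nm (aggregates).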
The nature of assay [7]: qHTS assay to test for compound auto fluorescence at 590 nm (red) in HepG2 cells (AID 720674). The method in brief: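 Intrinsic compound fluorescence in the red window (Ex/Em 540/590 nm) is measured in attached HepG2 cells exposed for 1 hr, DMSO vehicle as baseline, benchmarked to Rose Bengal sodium.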
Assay [8] is described as follows: qHTS assay to test for compound auto fluorescence at 460 nm (blue) in HEK293 cells (AID 720678). The method in brief:
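HEK293 cells (2,000 per well, medium with 10% dialyzed FBS) attached for 4-5 hr at 37C, then received compound and stood overnight at 37C, 5% CO2. Blue fluorescence was read at Ex/Em 405/460 nm and expressed relative to triamterene.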

A short description of assay [9]: qHTS assay to test for compound auto fluorescence at 590 nm (red) in HEK293 cells (AID 720679). The method in brief:
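HEK293 cells (2,000/well, medium with 10% dialyzed FBS) attached for 4-5 hr at 37C, received 23 nL compound and were incubated overnight at 37C, 5% CO2. Red fluorescence was then read at 540/590nm Ex/Em, referenced to Rose Bengal sodium.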

Assay [10] is described as follows: qHTS assay to test for compound auto fluorescence at 535 nm (green) in HEK293 cells (AID 720680).
Assay [11] can be described thus: qHTS assay to test for compound auto fluorescence at 460 nm (blue) in HEK293 cell free culture (AID 720681). The method in brief: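 Test compounds were pinned into cell-free culture medium (DMEM with 10% FBS) and fluorescence was read directly at Ex/Em 405/460 nm. Signals were expressed as fluorescence equivalents of triamterene, with DMSO vehicle as control.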
A short description of assay [12]: qHTS assay to test for compound auto fluorescence at 535 nm (green) in HEK293 cell free culture (AID 720682). The gist of the method: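 DMEM + 10% FBS, cell-free; cpd or DMSO pinned in; Ex485/Em535 read; output as fluorescein-equivalent signal.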
The nature of assay [13]: qHTS assay to test for compound auto fluorescence at 590 nm (red) in HEK293 cell free culture (AID 720683). The gist of the method: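 Tox21 10K library compounds were pinned into cell-free DMEM with 10% FBS and fluorescence was read at excitation 540 nm. Activity is expressed as Rose Bengal sodium equivalency.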
Assay [14] in a line: qHTS assay to test for compound auto fluorescence at 590 nm (red) in HepG2 cell free culture (AID 720684). The gist of the method: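 Red fluorescence (540 nm excitation, 590 nm emission) was measured after compound transfer into cell-free MEM supplemented with 10% FBS. Values are equivalencies against Rose Bengal sodium.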
A short description of assay [15]: qHTS assay to test for compound auto fluorescence at 460 nm (blue) in HepG2 cell free culture (AID 720685). The method in brief: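 Compound (23 nL) or DMSO pinned into cell-free MEM with 10% FBS; blue fluorescence read at 405/460 nm excitation/emission, expressed as auto-fluorescence equivalency to triamterene.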
A short description of assay [16]: qHTS assay to test for compound auto fluorescence at 535 nm (green) in HepG2 cell free culture (AID 720686).
Assay [17] can be described thus: qHTS assay to test for compound auto fluorescence at 460 nm (blue) in HepG2 cells (AID 720687). The gist of the method: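 Cells (2,000/well in MEM with 10% FBS) attached overnight at 37 C, then were exposed to compound or DMSO for 1 hr at 37 C, 5% CO2. Fluorescence read at Ex/Em 405/460 nm, expressed as triamterene-equivalent signal.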
Assay [18] concerns the target Glucocorticoid receptor (Homo sapiens) (UniProt P04150). The experiment in a line: qHTS assay to identify small molecule antagonists of the glucocorticoid receptor (GR) signaling pathway (AID 720692; active = well fitted inhibition curve with a large enough effect in the signal ratio in the repeat runs, not every such curve was filed as active; the % refers to the signal ratio). The method in brief: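 GR-bla HeLa cells (beta-lactamase reporter under glucocorticoid response element) were pre-plated 4 h at 37 C, treated with compounds plus 5 nM dexamethasone (final) for 18 h, then read by LiveBLAzer B/G FRET fluorescence after 2 h.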

Assay [19] is described as follows: qHTS assay to test for compound auto fluorescence at 535 nm (green) in HepG2 cells (AID 720675).
Assay [20] has as its target Glucocorticoid receptor (Homo sapiens) (UniProt P04150). The assay is described as follows: qHTS assay to identify small molecule agonists of the glucocorticoid receptor (GR) signaling pathway (AID 720691; active = well fitted activation curve with a large enough effect in the signal ratio in the repeat runs, not every such curve was filed as active; the % refers to the signal ratio). The method in brief:
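GR-bla HeLa cells (beta-lactamase reporter under glucocorticoid response element) were plated 4 h at 37 C/5% CO2, given compounds in DMSO, and incubated 18 h at 37 C. LiveBLAzer B/G FRET substrate was added for 2 h at room temperature, then fluorescence intensity read.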
% is set by controls: 0 for no effect and ±100 for the full control effect.

Sequence of Glucocorticoid receptor (Homo sapiens) (P04150 whole entry, looked up): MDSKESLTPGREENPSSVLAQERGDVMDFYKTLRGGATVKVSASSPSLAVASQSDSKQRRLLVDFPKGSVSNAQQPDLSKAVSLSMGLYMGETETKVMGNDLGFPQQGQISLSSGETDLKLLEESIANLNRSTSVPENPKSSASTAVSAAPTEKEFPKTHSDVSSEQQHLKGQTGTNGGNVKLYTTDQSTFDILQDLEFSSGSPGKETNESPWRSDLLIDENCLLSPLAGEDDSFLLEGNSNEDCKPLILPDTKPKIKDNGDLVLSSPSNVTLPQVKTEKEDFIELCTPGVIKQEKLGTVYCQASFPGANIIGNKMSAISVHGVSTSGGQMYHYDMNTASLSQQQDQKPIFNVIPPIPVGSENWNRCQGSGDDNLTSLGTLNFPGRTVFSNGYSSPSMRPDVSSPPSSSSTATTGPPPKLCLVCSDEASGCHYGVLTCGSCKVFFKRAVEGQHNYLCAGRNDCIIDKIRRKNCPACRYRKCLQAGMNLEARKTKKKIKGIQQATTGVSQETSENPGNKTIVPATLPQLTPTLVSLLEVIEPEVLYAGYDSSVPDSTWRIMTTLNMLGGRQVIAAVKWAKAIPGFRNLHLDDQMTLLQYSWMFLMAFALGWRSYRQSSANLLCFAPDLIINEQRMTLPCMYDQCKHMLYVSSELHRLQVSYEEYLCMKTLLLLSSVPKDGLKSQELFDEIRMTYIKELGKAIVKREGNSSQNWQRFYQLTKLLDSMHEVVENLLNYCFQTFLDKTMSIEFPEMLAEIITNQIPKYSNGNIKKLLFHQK

With `Cc1nnc(C(=O)NC(C)(C)c2nc(C(=O)NCc3ccc(F)cc3)c(O)c(=O)n2C)o1`, the Potency entry in assay [1], in [2] and in assay [6] was “inactive” each time. Besides, the molecule was classed as inactive in assay [3], in assay [4], in assay [5], in [7], in [8] and in [9]. Also, the result in assay [10], in assay [11], in assay [12], in assay [13], in assay [14] and in assay [15] was inactive. The molecule was called inactive in [16], in [17] and in [18].
Take `COc1ccc2cc(CCC(C)=O)ccc2c1`: the Potency entry in assay [1], in [6] and in assay [20] was “inactive” in each case. Besides, the Potency in assay [2] was 4.52 µM (active). In addition, the outcome in [3], in [4] and in [5] was inactive. Besides, the fluorescence, relative to Rose Bengal in assay [7] is -0.0879% [at 18.6 µM]. The fluorescence, % of fluorescein control was -0.11% [at 18.6 µM] in assay [19] and -0.0938% [at 18.6 µM] in assay [16]. For the same molecule, the fluorescence, % of fluorescent control in assay [9] is 0.875% [at 18.6 µM]; in [11] it was -0.26% [at 18.6 µM]; in [15], 0.0413% [at 18.6 µM]; in [17], 0.0207% [at 18.6 µM]. In assay [10], the fluorescence, % of fluorescein was -0.0683% [at 18.6 µM]. Further, in [12], the activity change is -0.0416% [at 18.6 µM]. Further, the fluorescence, % of Rose Bengal in assay [14] is -0.0935% [at 18.6 µM].
With `CCOC(=O)CC(C(C)=O)C(C)=O`, the Potency result in assay [1], in assay [2] and in [6] was “inactive” in each case. Also, the result in assay [3], in assay [4], in assay [5], in assay [7], in [19] and in [8] was inactive. Also, the outcome in assay [9], in assay [10], in assay [11], in assay [12], in assay [13] and in assay [14] was inactive. Further, the outcome in [15], in assay [16] and in assay [17] was inactive.
As to `CC(C)CC(O)Cc1ccccc1` (stereo unspecified), the Potency entry in assay [1], in assay [2] and in assay [6] was “inactive” in each case. Also, the molecule was called inactive in assay [3], in assay [4], in [5], in assay [7], in [19] and in assay [8]. The outcome in [9], in [10], in assay [11], in assay [12], in [13] and in [14] was inactive. Also, the outcome in [15], in assay [16] and in [17] was inactive.
For the molecule `CC/C=C\CCOC(=O)c1ccccc1`, the Potency entry in [1], in assay [2], in assay [6] and in assay [20] was “inactive” each time. The molecule was called inactive in assay [3], in assay [4], in assay [5], in assay [7], in assay [19] and in assay [8]. Also, the call in assay [9], in assay [10], in [11], in assay [12], in [14] and in assay [15] was inactive. For the same molecule, the molecule was classed as inactive in [16].
In the case of `CC(CN1CC(=O)NC(=O)C1)N1CC(=O)NC(=O)C1` (stereo unspecified), in [1], the Potency is 11.9 µM (active). For the same molecule, the Potency entry in [2] and in assay [6] was “inactive” in each case. Besides, the result in assay [3], in assay [4], in assay [7], in assay [8], in assay [9] and in [10] was inactive. Besides, the molecule was called inactive in assay [11], in [12], in [13], in [14], in assay [15] and in [16]. For the same molecule, the molecule was classed as inactive in [17].
As for `COc1cc(OC)cc(OC)c1`, the Potency result in assay [1], in [2] and in assay [6] was “inactive” each time. In addition, the molecule was called inactive in [3], in assay [4], in assay [7], in assay [19], in assay [8] and in assay [9]. The outcome in [10], in assay [11], in assay [12], in [13], in assay [14] and in assay [15] was inactive. Also, the molecule was classed as inactive in [16] and in [17].
